Screen size: about 52,000 compounds; about 1,700 (3.3%) were called active. The sample holds actives, similar compounds and a random draw of the others, so the mix is not that of the screen. Rule as the data show it: active = survival mostly below about 52% (no sharp cut-off); inactive = mostly above about 56%.

This assay concerns Wild type. In words: growth inhibition of S. aureus wild type versus tarO mutant, primary screen, teichoic acid synthesis inhibitors, RN4220, OD600 (AID 463173). To be noted: S. aureus RN4220 wild type/DeltatarO growth, OD600, 18 h, active compounds read low, screened at 18.75 µg/mL (by protocol).
Regarding `CCC(=O)N1CCc2cc(S(=O)(=O)CCC(=O)N3CCN(c4ccccc4Cl)CC3)ccc21`, the survival is 78% (inactive).

With `CCOC(=O)c1c(-c2ccccc2)oc2ccc(NS(=O)(=O)c3ccc(OC)cc3)cc12`, the survival is 66% (inactive).

With `COc1ccc(CC(=O)N(Cc2nc(-c3ccc(C)cc3)no2)C(C)C)cc1`, the survival is 33% (inactive).

Consider `Cc1ccc(C)c(NC(=O)CSc2nc(-c3ccccc3)c(C#N)c(=O)[nH]2)c1`, for which the survival was 113% (inactive).

Take `Cc1ccc(-n2nc(CO)c(C(=O)NCCC(C)C)n2)cc1C`: the survival was 116% (inactive).

As to `Cc1cc(C)c(S(=O)(=O)N2CCN(Cc3nc4ccc(C)cc4o3)CC2)c(C)c1`, the survival was 73% (inactive).

Regarding `CCc1ccc(CNC(=O)CCSCc2ccccc2F)cc1`, the survival was 70% (inactive).

Turning to `Cc1ccc(Cc2nc3ccccc3nc2SCC(=O)N2CCC(C)CC2)cc1`, the survival is 77% (inactive).

Consider `CC(=O)Nc1ccc(NC(=O)CSc2nc3ccccc3nc2N2CCC(C)CC2)cc1`, for which the survival was 80% (inactive).

On to `Cc1ccccc1NC(=O)c1c(NC(=O)C(C)Oc2cccc(Cl)c2)sc2c1CCCC2` (stereo not drawn), for which the survival was 61% (inactive).

As for `COc1ccc(NS(=O)(=O)c2ccc3[nH]c4c(c3c2)CCCC4)c(OC)c1`, the survival is 99% (inactive).

As to `O=C(Nc1ccc(N2C(=O)C=CC2=O)cc1Cl)c1ccco1`, the survival was 105% (inactive).

In the case of `Clc1ccc(CNc2ccccn2)cc1`, the survival is 98% (inactive).

`CCN(CC)c1ccc(NC(=O)CN2C(=O)c3cccnc3Sc3ccccc32)c(C)c1`: the survival is -4% (active).

Consider `COc1cccc(C(=O)Nc2cc(-c3ccccc3)nn2-c2ccccc2)c1`, for which the survival was 69% (inactive).

Consider `CCc1ccccc1NC(=O)C(C)n1c(=O)cc(C)c2c(C)nn(-c3ccccc3)c21` (stereo not drawn), for which the survival was 72% (inactive).

In the case of `COC(=O)c1ccc(Cn2c(SCC(=O)N(C)c3ccccc3)nc3ccccc32)cc1`, the survival was 75% (inactive).

In the case of `Cc1ccc(NC(=O)c2cc(S(=O)(=O)N3CCCCC3)c[nH]2)cc1N(C)C`, the survival was 87% (inactive).

As to `Cc1cc(C)c(Cn2c(C(O)c3ccccc3)nc3ccccc32)c(C)c1` (stereo not drawn), the survival was 11% (active).

For `O=C(COCc1cc(-c2cccs2)on1)N1CCN(c2cccc(Cl)c2)CC1`, the survival is 10% (active).

For the compound `O=C(c1ccc(Cl)cc1)n1nc(-c2ccco2)nc1NCc1cccs1`, the survival is 87% (inactive).

As for `CC(C)c1ccc(C2N=C(N)Nc3nc4ccccc4n32)cc1` (stereo not drawn), the survival was 93% (inactive).

For the compound `Cc1ccc(C)c(NC(c2ccccc2)c2nnc(-c3ccccc3F)o2)c1` (stereo not drawn), the survival is 5% (active).

As for `CC1CC(C)N(C(=O)c2cc(-c3ccccc3)on2)C(C)C1` (stereo not drawn), the survival was 129% (inactive).

Regarding `CCc1ccc2occ(CC(=O)N(Cc3ccccc3)C3CCS(=O)(=O)C3)c2c1` (stereo not drawn), the survival was 77% (inactive).

Turning to `Cc1[nH]c2ccc(Cl)cc2c(=O)c1CN1CCN(C)CC1`, the survival is 109% (inactive).

Turning to `Cc1[nH]c(=O)[nH]c(=O)c1CSCC(=O)O`, the survival is 108% (inactive).

As for `CCOC(=O)c1c(-c2ccc(C)cc2)csc1NC(=O)c1nc(SC(C)C)ncc1Cl`, the survival was 85% (inactive).

On to `COc1ccc(CCNC(=O)CSc2nc3ccccc3nc2Cc2ccc(Cl)cc2)cc1OC`, for which the survival is 10% (active).

Regarding `CCOC(=O)CSc1nc2ccc(NC(=O)c3cccc(F)c3)cc2s1`, the survival was 87% (inactive).

As for `Cc1c(C(=O)Nc2ccccc2Br)oc2ccc(S(=O)(=O)N3CCCCCC3)cc12`, the survival is 83% (inactive).

Regarding `Cc1cccc(-c2nc(CSCC(=O)N3CCN(c4ccccc4)CC3)c(C)o2)c1`, the survival was 18% (active).

For `Cc1nc(C)c(-c2csc(NCc3ccccc3)n2)s1`, the survival was 123% (inactive).

For `Cc1ccccc1Nc1c(-c2ccc(O)cc2)nc2c(C)cccn12`, the survival is 68% (inactive).

For the compound `CCCCN(CCCC)CC(O)Cn1cc(/C=C/C(=O)c2ccccc2)c2ccccc21` (stereo not drawn), the survival is 18% (active).

In the case of `COc1cccc(CNC(=O)c2ccc3c(c2)c(C)c(C)n3Cc2ccccc2)c1`, the survival was 72% (inactive).

As for `Cc1cccc(OCc2cc(=O)n3c4c(sc3n2)CCCC4)c1C`, the survival is 128% (inactive).

In the case of `COc1ccc(-c2noc(CN3CCN(c4ccccc4OC)CC3)n2)cc1OC`, the survival was 83% (inactive).

Turning to `CCOc1cc(C2c3c(-c4ccccc4O)n[nH]c3C(=O)N2Cc2cccnc2)ccc1O` (stereo not drawn), the survival was 89% (inactive).

`O=C1C(=O)N(C2CCN(C(=O)c3cccc(Cl)c3)CC2)CCN1Cc1ccc(F)cc1`: the survival is 77% (inactive).

On to `O=C(c1cc2nc(-c3ccccc3)cc(-c3ccccc3)n2n1)N1CCCC1`, for which the survival is 100% (inactive).

Consider `Cc1ccn2c(Nc3ccccc3C)c(-c3ccc(N4CCOCC4)cc3)nc2c1`, for which the survival is 113% (inactive).

On to `CCOc1ccc(-c2nc(SCC(=O)Nc3cc(F)ccc3F)n3[nH]c(=O)cc3n2)cc1`, for which the survival is 77% (inactive).

In the case of `CC1=C(C(=O)OC2CCCC2)C(c2c(F)cccc2Cl)CC(=O)N1` (stereo not drawn), the survival was 87% (inactive).

With `CCCSc1nc(=O)c2c(n1C)NC(=O)CC2c1cccc(F)c1F` (stereo not drawn), the survival was 82% (inactive).

As for `Cc1nc(N2CCOCC2)c2c(C(=O)NCCc3ccccc3)c(C)oc2n1`, the survival was -3% (active).

Regarding `Cc1cc2nnc(SCc3ccc(F)cc3)n2c2ccccc12`, the survival is -2% (active).

For the compound `CCOc1ccc(-c2nc(SCC(=O)Nc3ccc4c(c3)OCO4)c(-c3ccc(F)cc3)[nH]2)cc1`, the survival is 98% (inactive).

On to `CCN(CC)CCNC(=O)c1[nH]c2ccccc2c1Sc1ccc(Cl)cc1`, for which the survival is 42% (inactive).

Turning to `COc1ccc(CNC(=O)c2ccc3c(c2)NC(=O)C(CS(=O)(=O)Cc2ccccc2Cl)N3)cc1` (stereo not drawn), the survival was 49% (inactive).

As to `CCN(CC)CCCNC(=O)c1ccc2c(c1)sc1nc(-c3ccc(C)cc3)cn12`, the survival is 8% (active).

For the compound `Cc1cccc(CNC(=O)c2ccc(N3Cc4ccccc4Oc4ncccc43)s2)c1`, the survival was 69% (inactive).

Consider `O=c1cc(O)c2ccccc2[nH]1`, for which the survival was 135% (inactive).

For `Cc1nn(S(=O)(=O)c2ccccc2)c(C)c1S(=O)(=O)N1CCC(C)CC1`, the survival is 81% (inactive).

As to `CC(C)c1ccc(NC(=O)c2cccc3c2C(=O)N(C2CCCCC2)C3)cc1`, the survival was 1% (active).

Consider `Cn1cnnc1SC1CCCCC1NS(=O)(=O)c1ccc(Cl)cc1` (stereo not drawn), for which the survival was 103% (inactive).

Take `CCCCN1CC(c2nc3ccccc3n2CCCCOc2ccc(C)c(C)c2)CC1=O` (stereo not drawn): the survival is 24% (inactive).

For the compound `CCOC(=O)c1c(NC(=O)CCCOc2ccc(Cl)cc2)sc2c1CCC2`, the survival was 20% (inactive).

Source of the values: PubChem BioAssay AID463173 (ICCB-Longwood Screening Facility, Harvard Medical School, 2010).
